# Hits are enriched below; roughly 7.6% of the tested compounds scored in any of these assays.
# CRE-bla Fsk = alters forskolin-stimulated CRE reporter signaling in CHO cells; 71,000 tested, 2.5% active; Potency, µM (top dose mostly 38.2 µM), most hits filed as activators; CHO CRE-bla reporter (cAMP response element driving beta-lactamase), forskolin EC10, beta-lactamase ratio; active = well fitted activation curve with a large enough effect in the signal ratio, with a control signal flat, not every such curve was filed as active; inconclusive = small, poorly fitted or top-dose-only effect, or effect the other way, or a change in a side signal; the % refers to the signal ratio
#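 CRE-bla CHO reporter cells treated with compound titration plus EC10 NKH 477 (water-soluble forskolin), incubated 3 h at 37 °C; CCF4 loading 2 h at room temperature, 460/530 nm emission ratio read, AC50 values derived for positive or negative modulators.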
# Tau fil binding = tau filament binding | recombinant tau filaments, thioflavin S fluorescence, 15 h; filaments grown with octadecylsulfate alongside compound | 71,000 tested, 2% active | P10636 | Potency, µM (titrated, usually from 57.1 µM);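 also: actives lower thioflavin S fluorescence by blocking filaments or displacing dye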
# Target sequence (P10636 whole entry, looked up): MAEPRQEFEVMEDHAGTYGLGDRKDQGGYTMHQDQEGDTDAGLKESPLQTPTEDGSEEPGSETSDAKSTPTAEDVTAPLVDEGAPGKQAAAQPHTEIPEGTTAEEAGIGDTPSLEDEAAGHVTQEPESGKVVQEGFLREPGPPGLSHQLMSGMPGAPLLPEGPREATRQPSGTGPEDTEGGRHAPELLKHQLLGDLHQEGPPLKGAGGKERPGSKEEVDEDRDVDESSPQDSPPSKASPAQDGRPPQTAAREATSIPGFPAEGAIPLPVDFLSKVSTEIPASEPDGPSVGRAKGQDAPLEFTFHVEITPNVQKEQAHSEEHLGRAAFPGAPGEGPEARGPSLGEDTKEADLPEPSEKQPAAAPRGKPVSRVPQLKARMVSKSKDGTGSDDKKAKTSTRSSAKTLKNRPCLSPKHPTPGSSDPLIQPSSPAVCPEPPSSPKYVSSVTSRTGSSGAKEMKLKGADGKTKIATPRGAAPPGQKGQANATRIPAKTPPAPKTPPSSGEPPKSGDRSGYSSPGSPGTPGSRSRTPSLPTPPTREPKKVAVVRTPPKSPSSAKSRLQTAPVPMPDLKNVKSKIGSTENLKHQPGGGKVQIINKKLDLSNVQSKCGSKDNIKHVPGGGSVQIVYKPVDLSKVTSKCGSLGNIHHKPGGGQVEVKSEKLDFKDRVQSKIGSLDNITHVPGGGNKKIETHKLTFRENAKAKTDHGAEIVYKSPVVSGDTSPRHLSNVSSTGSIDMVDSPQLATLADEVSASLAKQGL
#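 ThS-based fibril read: tau 1 uM final, inducer ODS 30 uM final, 37 C for 15 h, ex 450/em 510 nm.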
# TSHR ag = TSH receptor (human) agonism. Potency, µM (top dose mostly 57.1 µM), usual class: activators. HEK293-CNG-TSHR cells (CNG channel as cAMP sensor), membrane potential dye, cAMP. AID 926. 73,000 tested, 0.48% active; active = well fitted activation curve with a large enough effect in the main read-out, with a control signal flat, not every such curve was filed as active; inconclusive = small, poorly fitted or top-dose-only effect, or a change in a side signal; inactive = no such curve, though single readings can be large or run the other way; reference of the percent scale not stated here;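 also: the control signal comes from parental cells without the receptor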
#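 HEK 293 cells stably expressing TSHR and a cAMP-gated CNG channel; parental CNG-only cells as counterscreen. Cells preloaded 60 min with membrane potential dye plus 100 uM RO 20-1724, then compound 30 min; fluorescence read at 590 nm.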
# HEK293 cAMP ctrl = parental HEK293 cAMP activation (counter-screen); parental HEK293 CNG cAMP sensor, membrane potential fluorescence; Potency, µM (top dose mostly 57.1 µM), hits mostly activators; 73,000 tested, 2.5% active; also: nearly all actives have a fitted effect of over 55% in size
#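 Parental HEK 293 cells stably expressing a cAMP-gated CNG channel were loaded with membrane potential dye containing 100 uM RO 20-1724 for 60 min. Compound added for 30 min; depolarization read as fluorescence intensity at 590 nm.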
# ERK AVP block = blocks ERK signaling stimulated by vasopressin; HEK293-V1b, vasopressin-stimulated pERK AlphaScreen; Potency, µM (top dose mostly 57.5 µM), hits mostly inhibitors; 72,000 tested, 0.99% active; AID 995; also: nearly all actives have a fitted effect of over 55% in size
#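 Phosphorylated ERK1/2 detected via AlphaScreen bead proximity in lysates of V1b-expressing HEK293 cells given 25 nM vasopressin for 5 min after 30 min compound exposure (37 °C). AC50 from Hill equation; basal DMSO 0%, vasopressin 100%.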
# Hits are given with their value; i = inactive; ? = inconclusive; nt = no result given; ! = repeats disagree; [ ] = another dose, or the depositor's remark. Unless noted, calls follow the shape of the dose curve; as a rule, active = well fitted curve in the direction sought with a large enough effect; inconclusive = small, poorly fitted or top-dose-only effect, or another doubt; inactive = no such curve, though single readings can be large; an effect the other way counts as inactive or inconclusive.
SMILES,CRE-bla Fsk,Tau fil binding,TSHR ag,HEK293 cAMP ctrl,ERK AVP block
CCn1ncc(Br)c1C(=O)Nc1cc(C(=O)OC)ccc1C(=O)OC,i,i,?,13µM,i
O=C(c1ccco1)N1CCC(c2nc(-c3ccc(F)cc3)no2)CC1,?,i,?,20µM,i
CC(C)C[C@@H](CC(=O)N[C@@H](CCCN)CC(=O)N[C@@H]1CCCC[C@H]1C(=O)N[C@H](CC(=O)N[C@@H](CCC(=O)O)CC(=O)O)CC(C)C)NC(=O)[C@@H]1CCCC[C@H]1N,?,i,nt,i,nt
Cc1cc(C(F)F)n2ncc(C(=O)NC3CCCCCC3)c2n1,?,i,i,i,i
COC(=O)c1ccc(C(NC(=O)OCc2ccccc2)/C(=C/[C@@H](C)C(=O)NCc2nc3ccccc3n2C)c2cccnc2)cc1 (stereo not given in full),i,i,nt,i,i
CCCc1cc(=O)n2[nH]c(C)nc2n1,i,i,i,i,i
O=c1c2ccccc2sc2nc(C3CCCCC3)n(Cc3ccco3)c(=O)c12,i,10µM,?,?,i
COC(=O)C/C=C\[C@@H](C)[C@@H](/C=N\OCC[C@H]1C=C[C@H](OC(C)=O)[C@@H](COC(C)=O)O1)NS(=O)(=O)c1ccc(C)cc1,nt,nt,i[11.4 µM],i[11.4 µM],i[11.5 µM]
CCc1ccc2oc(-c3cc(N)ccc3O)nc2c1,i,25µM,i,i,i
CCOc1ccc(-c2cc(CCCC(=O)NCc3cccnc3)no2)cc1,i,i,?,?,13µM
C=CCOc1ccccc1/C=c1\sc2nc(=O)c(C)nn2c1=O,i,25µM,i,i,i
O=c1c(-c2cccs2)nc2cnc(Oc3cccc(Cl)c3)nc2n1C1CC1,?,i,i,i,i
CCc1cc2c(nc1CC)CCN(CC/C(C)=N/OCC[C@@H]1C=C[C@H](OC(C)=O)[C@H](COC(C)=O)O1)C2,nt,nt,i[11.4 µM],i[11.4 µM],i[11.5 µM]
COc1ncc2nc(-c3cn(C)c4ccccc34)c(=O)n(-c3ccccc3)c2n1,?,i,?,?,i
CC1CC(C)CN(C(=O)CSc2nnc(-c3ccc(Cl)cc3)o2)C1 (stereo not given),i,i,?,?,i
Cc1ccc(-n2ncc3c(=O)[nH]c(SCC(=O)N4CCCc5ccccc54)nc32)cc1,?,i,?,40µM,i
COc1c(C)cccc1C(=O)Nc1cc(-c2nn3c(C)nnc3s2)ccc1C,2.51µM,i,i,i,nt
O=S(=O)(NCc1ccccn1)c1cccc2cccnc12,i,i,i,i,nt
Cc1ccc(Nc2nc(N)nc(CN3CCN(c4ccccc4)CC3)n2)cc1Cl,i,16µM,i,i,i
CCn1c2ccccc2c2cc(NC(=O)C3CCN(S(=O)(=O)c4cccs4)CC3)ccc21,i,i,i,i,i
CCSc1nc2ccccc2n1Cc1nc(N)nc(N(C)C)n1,?,i,i,i,?
CC1COC2=C1C(=O)C(=O)c1c2ccc2c1CCCC2(C)C (stereo not given),nt,nt,nt,nt,i
COc1ccc(-c2csc(Cc3nnc4n3CCCCC4)n2)cc1OC,13µM,i,i,i,i
Cc1nnc(SCC(=O)c2c(N)n(C)c(=O)n(C)c2=O)n1Cc1ccccc1,i,i,i,i,?
Nc1c(C(=O)OCC2CCCO2)c2nc3ccccc3nc2n1C1CCCC1 (stereo not given),2.51µM,i,i,i,?
SMILES,CRE-bla Fsk,Tau fil binding,TSHR ag,HEK293 cAMP ctrl,ERK AVP block
c1ccc(-c2ccc(N3CC[C@@]4(CCCNC4)C3)cc2)cc1,i,i,i,i,i
COc1cccc(-c2nn(C)c3sc(C(=O)N4CCOCC4)cc23)c1,10µM,i,i,i,i
Cc1ccc(C(=O)c2coc3ccc(O)c(CN4CCN(C)CC4)c23)cc1,i,i,?,13µM,i
COc1ccc(-c2nc(CS(=O)(=O)CC(=O)NCCc3cc(OC)ccc3OC)c(C)o2)cc1,i,i,?,25.1µM,i
Cc1ccc(OCCN2CCN(C(=O)CCC(=O)Nc3nnc(C)s3)CC2)cc1,7.9µM,i,i,i,i
c1ccc(C(Cc2nc(-c3ccncc3)no2)c2ccccc2)cc1,i,i,?,16µM,i
Oc1ccc([C@@H]2CNCc3sccc32)cc1O,i,i,?,31.6µM,?
COc1cc2oc(-c3ccccc3)cc(=O)c2cc1OC,6.3µM,?,i,i,i
COCC(=O)Nc1ccc(N(C)C)cc1,i,i,i,i,i
COc1ccc(CC(=O)Nc2c3c(nn2-c2cccc(C)c2C)CS(=O)(=O)C3)cc1,i,i,i,i,i
Cc1ccc(CNc2oc(-c3ccco3)nc2C#N)cc1,10µM,i,i,i,i
COc1cccc(-c2cc(=O)c3cc(O)ccc3o2)c1,?,32µM,?,?,?
COc1ccc2[nH]c3nc(SC(C)C)nnc3c2c1,?,i,i,i,i
CC(=O)c1ccc(C2C=CC(Oc3ccc(F)cc3C)C(CO)O2)cc1 (stereo not given),nt,nt,i[11.4 µM],i[11.4 µM],i[11.5 µM]
CCCC[C@@H]1C[C@H]1C(NC(=O)c1ccccc1)c1ccccc1 (stereo not given in full),i,i,?,13µM,i
O=C1[C@@H]2[C@H]3C(=CC[C@@H]2C(=O)N1Cc1ccccc1)C1(OCCCO1)[C@H]1O[C@@H]1[C@H]3O,nt,nt,nt,i[11.4 µM],i[11.5 µM]
O=C(O)C1CCN(c2nc(-c3ccccc3)nc3c2oc2ccccc23)CC1,?,i,i,i,i
C=C[C@H]1CN2CC[C@@H]1C[C@H]2[C@@H](O)c1ccnc2ccc(OC)cc12,i,i,nt,nt,i
O=C(c1cccc(F)c1)N1CCN(C(=O)C2CC2)CC1,i,i,i,i,i
CCNc1ncc2nc(-c3ccc(F)cc3)c(=O)n(C)c2n1,?,i,?,?,i
COCC(=O)N1CCC2(CCN(Cc3ccccc3)CC2)CC1,i,i,i,i,i
O=C(CSc1ncnc2sc3c(c12)CCCC3)c1ccco1,?,i,?,?,i
CO/N=C(\C)CCN1CCCCc2nc(C)c(C)cc21,nt,nt,i[11.4 µM],i[11.4 µM],i[11.5 µM]
O=C(c1cccc(F)c1)N1C2C=CC(C2)C1(C(F)(F)F)C(F)(F)F (stereo not given),?,i,25.1µM,i,i
CCCC[C@@H]1C[C@H]1C(NC(=O)c1ccco1)c1ccc(Cl)cc1 (stereo not given in full),i,i,?,16µM,i
SMILES,CRE-bla Fsk,Tau fil binding,TSHR ag,HEK293 cAMP ctrl,ERK AVP block
COc1ccc(-c2cc(=O)c3ccc(O)cc3o2)cc1,i,i,i,i,i
COc1ccc(CCNC2=NCCS2)cc1,i,i,?,?,i
COc1ccc(O[C@H]2C=C[C@@H](c3ccccc3)O[C@H]2CO/N=C\C[C@@H]2C=C[C@H](OC(C)=O)[C@H](COC(C)=O)O2)cc1,nt,nt,i[11.4 µM],i[11.4 µM],i[11.5 µM]
Cc1cc(NC(=O)c2cc(-c3ccncc3)nc3c(C)cccc23)no1,?,3.16µM,?,31.6µM,i
O=c1c(-c2cccs2)nc2cncnc2n1-c1ccccc1,?,i,?,25µM,i
COc1ccc(C(=O)c2coc3ccc(O)c(CN4CCCC4)c23)cc1,i,i,?,?,i
CCN1CCCC1Cn1c(-c2ccccc2)nc2c(NC3CCCCC3)nc(C)nc21 (stereo not given),i,i,?,20µM,i
O=C(Nc1nc2ccccc2n1Cc1ccc(Cl)cc1)c1ccco1,i,i,?,?,i
CN(C)c1ncc2nc(-c3ccc(Cl)cc3)c(=O)n(C)c2n1,2.5µM,i,i,i,i
